Assay results taken from PubChem BioAssay (NCATS).
Values joined by “and” are separate entries in the source; they are usually repeats but may differ in a detail not shown here. Equal values may be shown once. Records with an inconclusive call do not appear. Unmarked numbers belong to inactive results. Active and inactive are the calls of the source. Calls follow the shape of the dose curve; as a rule, active = well fitted curve in the direction sought with a large enough effect; inconclusive = small, poorly fitted or top-dose-only effect, or another doubt; inactive = no such curve, though single readings can be large; an effect the other way counts as inactive or inconclusive. Where a SMILES comes first, the peptide text is derived from it. Bridges are numbered along the chain shown (N, C = ends). [ ]: non-standard residue; d: D form. Orn = NCCC[C@H](N)C(=O)O; Mpa = O=C(O)CCS

Legend:
[1] = qHTS Assay for Identifying Gametocytocidal Compounds (AID 743244);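 also: actives lower the fluorescent signal which means gametocytes are killed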; settings: P. falciparum 3D7 stage III-V gametocytes, alamarBlue, 72 h; max response: hits give low values
How it was run: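 Stage III-V P. falciparum 3D7 gametocytes, 20,000 per well, were exposed to compounds for 72 h at 37C, 5% CO2. AlamarBlue was then added for 24 h and viability was read as fluorescence at Ex 525/Em 598 nm.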

[2] = P-glycoprotein substrates identified in KB-8-5-11 adenocarcinoma cell line, qHTS therapeutic library screen (AID 1346987); also: nearly all actives have a fitted effect of over 65% in size; also: potency is read from the fitted curve at half-maximal effect
How it was run: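 Compounds are pinned in dose-response onto KB-8-5-11 cells (500 cells/well, colchicine-free medium) and left 72 h at 37 degree C. CellTiter-Glo luminescence then yields AC50 values.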
% is scaled to controls: 0 for no effect and ±100 for the full control effect.

SMILES	max response [1]	Potency [2]
O=C1O[C@@H]2[C@@H](O)[C@H](O)O[C@@H]2[C@H]1O	3.86%	inactive
Cc1ccccc1CNc1ncnc2c1ncn2[C@@H]1O[C@H](CO)[C@@H](O)[C@H]1O	-9.34%	inactive
c1cnc2cc3c(cc2n1)[C@@H]1CNC[C@H]3C1	0.0621%	inactive
O=C(O)c1cc2ccccc2c(Cc2c(O)c(C(=O)O)cc3ccccc23)c1O	60.7%	inactive
CCN1CCCC1CNC(=O)c1cc(S(=O)(=O)CC)ccc1OC (configuration not stated)	-5.69% and 12.8%	inactive
CC(C)(S)C(=O)N[C@@H](CS)C(=O)O	-15.4% and 8.89%	inactive
CCOC(=O)Cc1cccc(-c2cc(CCCCCCc3ccc(O[C@H]4O[C@H](COC(C)=O)[C@@H](OC(C)=O)[C@H](OC(C)=O)[C@@H]4OC(C)=O)c(-c4cccc(CC(=O)OCC)c4)c3)ccc2O[C@H]2O[C@H](COC(C)=O)[C@@H](OC(C)=O)[C@H](OC(C)=O)[C@@H]2OC(C)=O)c1	-24.7%	inactive
CCC(=O)Oc1ccc2c(c1)CC[C@@H]1[C@@H]2CC[C@]2(C)[C@@H](OC(=O)CC)CC[C@@H]12	-6.54%	10.3 µM (active)
Cc1c(N)nc(C(CC(N)=O)NCC(N)C(N)=O)nc1C(=O)NC(C(=O)NC(C)C(O)C(C)C(=O)NC(C(=O)NCCc1nc(-c2nc(C(=O)NCCCN[C@@H](C)c3ccccc3)cs2)cs1)C(C)O)C(O[C@@H]1O[C@@H](CO)[C@@H](O)[C@H](O)[C@@H]1O[C@H]1O[C@H](CO)[C@@H](O)[C@H](OC(N)=O)[C@@H]1O)c1cnc[nH]1 (some centres not stated)	6.97%	inactive
O=C(Nc1ccc(/C=C/c2ccc(NC(=O)c3cc(S(=O)(=O)O)c4cccnc4c3O)cc2S(=O)(=O)O)c(S(=O)(=O)O)c1)c1cc(S(=O)(=O)O)c2cccnc2c1O	-6.63%	inactive
COc1ccc(CNCC(O)COc2ccc3[nH]c(=O)ccc3c2)cc1OC (configuration not stated)	-1.67%	inactive
CCOC(=O)Nc1ccc2c(c1)N(C(=O)CN(C)C)c1ccccc1CC2	6.79%	inactive
CCCCCC(O)/C=C/C=O (configuration not stated)	-0.932%	inactive
O=C1O[C@H]2[C@H](O)[C@@H]1OC(O)[C@H]2O (some centres not stated)	-4.25%	inactive
CCCC1([C@H](O)C/C=C/[C@H]2[C@H](O)CC(=O)[C@@H]2CCCCCCC(=O)OC)CCC1	2.12%	inactive
O=C(CO)[C@@H](O)[C@H](O)[C@H](O)CO	0.975%	inactive
CN=C(NC)NCc1ccccc1	13.1%	inactive
CCOc1ccc(C[C@H]2NC(=O)CCSSC[C@@H](C(=O)N3CCC[C@H]3C(=O)N[C@@H](CCCN)C(=O)NCC(N)=O)NC(=O)[C@H](CC(N)=O)NC(=O)[C@H]([C@@H](C)O)NC(=O)[C@H]([C@@H](C)CC)NC2=O)cc1 ([Mpa][dY](Et)ITNCP[Orn]G-NH2; disulfide 1-6)	12.3%	inactive
Cc1c(O)cc2c(c1C)O[C@](C)(CCC[C@H](C)CCC[C@H](C)CCCC(C)C)CC2	-0.611%	inactive
CCN(CC)CCOC(=O)c1ccc(N)cc1Cl	-6.93%	inactive
NC(=O)C[C@@H](N)C(=O)O	-9.98%	inactive
CCCC(=O)N1CCCN(c2nc(N)c3cc(OC)c(OC)cc3n2)CC1	16.2%	inactive
Cc1cc(Nc2ccccc2C(=O)O)ccc1Cl	-23.6%	inactive
CS(=O)(=O)Nc1cc2occ(NC=O)c(=O)c2cc1Oc1ccccc1	-2.7%	inactive
CCC(CN)CC(C)CCNCC(O)CNCC(C)CC(CC)CN (configuration not stated)	-11%	inactive
C1CNCCN1	-4.23%	inactive
